Only some compounds are listed: those with a hit (about 3.1% of all), similar ones and a draw of the others.
HIV Env fusion – inhibitors of HIV-1 Env-driven cell-cell fusion, primary screen, HeLa-JRFL effector, CEM21 target cells, luciferase; inhibition, % at 12.3 µM; 1.1% of 360,000 active;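 active means mean replicate inhibition score of at least 50 and every replicate individually at or above 50; inconclusive means only one of the two criteria met; inactive means mean below 50 and not all replicates reaching 50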;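 further: 0% = plate neutral controls and 100% = maraviroc near 300 nM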
C2C12 statin – suppressors of statin myotoxicity in C2C12 myotubes, primary screen, cell-based, single point, plate reader; AID 602340, 2012; 0.78% of 330,000 active; rescue of ATP level, % at 7.49 µM; C2C12 myotubes + simvastatin, ATP luminescence, 48 h; scaled: DMSO 0, geranylgeraniol control 100;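 active means mean ATP rescue above about 67%, or every replicate alone reaching that limit, limit read from the data, passing the limit was not always enough; inconclusive means no clear call, values can overlap the other calls; inactive means mean under the limit and some replicate under it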;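 further: myotubes were challenged with 10 µM simvastatin during compound exposure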
INS-1E GSIS act – GLuc luminescence reporter in INS-1E cells, primary screen for activators of glucose-dependent secretion of insulin; INS-1E GLuc reporter insulin secretion, 2-3 h; 0.61% of 370,000 active; activation, % at 16.6 µM;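 active means lowest replicate activation of at least 40%, so every replicate reaches that level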;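 further: 0% = median of neutral control wells and 100% = median of IBMX positive control wells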
PAX8 reporter – inhibitors of PAX8-driven TPO luciferase reporter, primary screen, RMG-I cells, single concentration; SteadyGlo, 24 h; inhibition, % at 12.6 µM; 1.2% of 360,000 active; AID 652154, 2013;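 active means mean replicate inhibition at least 60% with every replicate also reaching 60%; inconclusive means only one of the two criteria is met; inactive means mean below 60% and not all replicates reaching 60%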;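 further: luciferase light reporting Pax8 driven TPO promoter activity; plate controls were median of neutral control wells for no effect and mitoxantrone controls for full effect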
EWS-Fli inh – EWS/Fli-driven NR0B1 reporter inhibitors, primary screen, A673 cells, NR0B1 luciferase, luminescence, MLPCN library. 0.67% of 350,000 active. AID 651661, 2012. inhibition, % at 12.6 µM. viability-normalised;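 active means mean inhibition of at least 50% after viability correction, with every replicate also passing that limit; inconclusive means mean reaches 50% but only one of two replicates passes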;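 further: firefly luciferase signal divided by Alamar Blue viability fluorescence both relative to DMSO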
miR-122 sensor – miR-122 Renilla sensor signal increase in Huh7, primary screen, miR-122 inhibitor project, cell-based, single point, plate reader; 0.3% of 340,000 active; AID 602342, 2012; Huh7 miR-122 Renilla luciferase sensor, 48 h; neutral wells = 0, positive control = 100; activation (reporter increase), % at 12.5 µM;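 active means mean replicate activation score at least 90 and every replicate individually at or above 90; inconclusive means only one of the two criteria met; inactive means neither criterion met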;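 further: higher luciferase means less miR-122 activity so hits act as miR-122 inhibitors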
Active calls of the source: *; ! = not confirmed by another sample; [ ] = remark or other dose.

Results for Oc1ccccc1-c1nc(NCC2CCCO2)c2ccccc2n1 (configuration not stated) ?
HIV Env fusion: 51; miR-122 sensor: 9

What do the screens show for `COc1ccc(S(=O)(=O)Nc2ccc3c(c2)C(=O)N([C@@H](C)CO)C[C@H](C)[C@@H](CN(C)Cc2ccc(C(F)(F)F)cc2)OCCCC[C@@H](C)O3)cc1`?
HIV Env fusion: 14[16.7 µM]; INS-1E GSIS act: -23; PAX8 reporter: 110*; EWS-Fli inh: 32; miR-122 sensor: -12[16.7 µM]

What do the screens show for `CC(C)Cn1c(N)c(C(=O)CSc2ccc3c(c2)OCCO3)c(=O)n(C)c1=O`?
HIV Env fusion: 98*; C2C12 statin: 62; miR-122 sensor: -6

What do the screens show for `O=C1/C(=C/c2ccccc2[N+](=O)[O-])COc2ccccc21`?
HIV Env fusion: -349; C2C12 statin: 169*; INS-1E GSIS act: 9; PAX8 reporter: 61*; EWS-Fli inh: 28; miR-122 sensor: 11

How did C[C@H](CO)N1C[C@H](C)[C@@H](CN(C)C(=O)NC2CCCCC2)Oc2c(cccc2N(C)C)C1=O do in these assays?
HIV Env fusion: 85*!; C2C12 statin: -16; INS-1E GSIS act: -8; PAX8 reporter: 0; EWS-Fli inh: -8; miR-122 sensor: 65[16.7 µM]

How did Cn1nc(C(=O)Nc2ccc(S(=O)(=O)N3CCCCC3)cc2)ccc1=O do in these assays?
HIV Env fusion: 23; C2C12 statin: 96*; PAX8 reporter: 6; miR-122 sensor: 3

What do the screens show for `N#C[C@@H]1[C@@H](c2ccc(-c3ccccc3F)cc2)[C@@H](CO)N1C(=O)Cc1ccccc1`?
HIV Env fusion: -1[16.7 µM]; C2C12 statin: 8; INS-1E GSIS act: 5; PAX8 reporter: 5; EWS-Fli inh: -59

How did C[C@H](CO)N1C[C@H](C)[C@@H](CN(C)Cc2ccccc2)Oc2ccc(NC(=O)CCCCCC(=O)Nc3ccccc3N)cc2CC1=O do in these assays?
HIV Env fusion: 29[16.7 µM]; C2C12 statin: 8; INS-1E GSIS act: 5; PAX8 reporter: 23; EWS-Fli inh: 27; miR-122 sensor: -3[16.7 µM]

How did Cc1cc(C)n2c(=O)c3ccc(Cl)cc3nc2c1C#N do in these assays?
HIV Env fusion: 3; INS-1E GSIS act: -1; PAX8 reporter: 21; EWS-Fli inh: -3

Results for O=S(=O)(NCC[C@@H]1CC[C@@H](NS(=O)(=O)c2cccc(F)c2)[C@H](CO)O1)c1cccc(F)c1 ?
INS-1E GSIS act: 8; PAX8 reporter: 4; EWS-Fli inh: -10

What do the screens show for `C[C@H](CO)N1C[C@H](C)[C@@H](CN(C)Cc2ccccc2)Oc2ccc(NC(=O)Nc3cccc4ccccc34)cc2CC1=O`?
HIV Env fusion: 7[16.7 µM]; C2C12 statin: -4; INS-1E GSIS act: 2; PAX8 reporter: 55; EWS-Fli inh: 56*; miR-122 sensor: -14[16.7 µM]

How did CN(Cc1ccc(OCC(O)CN(C)Cc2ccccc2)cc1)Cc1nccn1C (configuration not stated) do in these assays?
HIV Env fusion: -13; C2C12 statin: -1; INS-1E GSIS act: 47*; PAX8 reporter: -15; EWS-Fli inh: 5; miR-122 sensor: 0

How did Cc1ccc(-n2[nH]c(=O)c(-c3ccccn3)c2C)cc1 do in these assays?
HIV Env fusion: 39; INS-1E GSIS act: 1; PAX8 reporter: 75*; EWS-Fli inh: 74*; miR-122 sensor: 9

Results for O=[N+]([O-])c1ccccc1Sc1nccn1Cc1ccccc1 ?
HIV Env fusion: -31; INS-1E GSIS act: 54*; PAX8 reporter: -27; miR-122 sensor: -2

Results for COc1ccccc1CCn1cnc(Cc2ccccc2)c1C(C)C ?
HIV Env fusion: 26; INS-1E GSIS act: 10; PAX8 reporter: 18; EWS-Fli inh: 19

Results for CN(C)C(=O)c1ccc(-c2ccc([C@@H]3[C@H](CO)N4CCCCN(Cc5cncnc5)C[C@@H]34)cc2)cc1 ?
INS-1E GSIS act: 7; PAX8 reporter: -23; EWS-Fli inh: -25; miR-122 sensor: 0[16.7 µM]

What do the screens show for `O=C(C[C@@H]1C[C@H]2c3cc(NS(=O)(=O)c4ccc(F)cc4)ccc3O[C@H]2[C@@H](CO)O1)NCc1cc(F)ccc1F`?
C2C12 statin: 8; INS-1E GSIS act: -10; EWS-Fli inh: 6; miR-122 sensor: 6[16.7 µM]

How did C[C@@H]1CN([C@@H](C)CO)C(=O)c2cccc(NC(=O)CCCCCC(=O)Nc3ccccc3N)c2O[C@@H]1CN(C)C(=O)Nc1ccccc1 do in these assays?
INS-1E GSIS act: 8

Results for CCCCCCCCNCCS(=O)(=O)NCCCCCCCC ?
C2C12 statin: -21; INS-1E GSIS act: 682*; PAX8 reporter: 15; EWS-Fli inh: 12; miR-122 sensor: -1

How did Cc1cc(C)c(C)c(S(=O)(=O)Nc2ccc3cn[nH]c3c2)c1C do in these assays?
C2C12 statin: -6; INS-1E GSIS act: -9; PAX8 reporter: 49; EWS-Fli inh: -30; miR-122 sensor: 157*

Results for O=C(CCl)N(c1ccccc1)c1ccccc1 ?
HIV Env fusion: 36; INS-1E GSIS act: 22; PAX8 reporter: inconclusive; EWS-Fli inh: 40

What do the screens show for `COC(=O)c1ccc(C)c(NS(=O)(=O)c2ccc(OC)c(OC)c2)c1`?
HIV Env fusion: -56; C2C12 statin: -8; miR-122 sensor: 131*

How did COc1ccc(-c2ccc3n(c2=O)C[C@@H]2N[C@H]3[C@H](C(=O)N3CCCCC3)[C@H]2CO)cc1 do in these assays?
HIV Env fusion: -20[16.7 µM]; INS-1E GSIS act: 2; PAX8 reporter: -12; EWS-Fli inh: -5

Results for CCC(C)Oc1cc(-c2ccnc(Nc3cccc(Cl)c3)n2)ccn1 (configuration not stated) ?
HIV Env fusion: 66*; C2C12 statin: 6; INS-1E GSIS act: -11; PAX8 reporter: -84; EWS-Fli inh: 25

Results for Cc1ccc(S(=O)(=O)N(C)C[C@H]2OCCCC[C@@H](C)Oc3ccc(NC(=O)NC(C)C)cc3C(=O)N([C@H](C)CO)C[C@H]2C)cc1 ?
HIV Env fusion: 7[16.7 µM]; INS-1E GSIS act: -25; PAX8 reporter: -8; EWS-Fli inh: -1; miR-122 sensor: -7[16.7 µM]

How did O=C(C1CC1)N1C[C@@H]2[C@H](c3ccccc31)[C@H](CO)N2C(=O)c1ccccc1 do in these assays?
C2C12 statin: -33; INS-1E GSIS act: 1; PAX8 reporter: -17; EWS-Fli inh: -3; miR-122 sensor: 14[16.7 µM]

Results for C[C@@H]1CN([C@@H](C)CO)S(=O)(=O)c2ccc(C#Cc3ccncc3)cc2O[C@@H]1CN(C)C(=O)C1CCCCC1 ?
HIV Env fusion: -31[16.7 µM]; C2C12 statin: -9; INS-1E GSIS act: -10; PAX8 reporter: 76*; EWS-Fli inh: 32; miR-122 sensor: -17[16.7 µM]

Results for COc1cc(S(=O)(=O)N2CCN(C(=O)c3ccccc3F)CC2)c(OC)cc1NC(C)=O ?
C2C12 statin: 102*; miR-122 sensor: -1

Assay outcomes as filed in PubChem.
